# Experimental data as given in PubChem BioAssay (NCATS).
# Where “and” joins values, the source holds several entries; their conditions need not be identical. Identical values can stand only once. Inconclusive results are not listed. Entries that show only a call come without a potency. Unmarked numbers belong to inactive results. Calls of active or inactive are those of the source. Calls follow the shape of the dose curve; as a rule, active = well fitted curve in the direction sought with a large enough effect; inconclusive = small, poorly fitted or top-dose-only effect, or another doubt; inactive = no such curve, though single readings can be large; an effect the other way counts as inactive or inconclusive.
# Legend:
# [1] = target: Cellular tumor antigen p53 (Homo sapiens) (UniProt P04637); assay: Primary qHTS for small molecule compounds that upregulate eGFP-tagged delta133p53alpha (in N-terminal) cells. (AID 2060322); settings: NCI-H358 eGFP-delta133p53alpha fluorescence, 24 h; activation: active compounds read high; also: nearly all actives have a fitted effect of over 75% in size; also: potency is read from the fitted curve at half-maximal effect; as to activation: series mostly up to about 56 µM
# Sequence of Cellular tumor antigen p53 (Homo sapiens) (P04637 whole entry, looked up): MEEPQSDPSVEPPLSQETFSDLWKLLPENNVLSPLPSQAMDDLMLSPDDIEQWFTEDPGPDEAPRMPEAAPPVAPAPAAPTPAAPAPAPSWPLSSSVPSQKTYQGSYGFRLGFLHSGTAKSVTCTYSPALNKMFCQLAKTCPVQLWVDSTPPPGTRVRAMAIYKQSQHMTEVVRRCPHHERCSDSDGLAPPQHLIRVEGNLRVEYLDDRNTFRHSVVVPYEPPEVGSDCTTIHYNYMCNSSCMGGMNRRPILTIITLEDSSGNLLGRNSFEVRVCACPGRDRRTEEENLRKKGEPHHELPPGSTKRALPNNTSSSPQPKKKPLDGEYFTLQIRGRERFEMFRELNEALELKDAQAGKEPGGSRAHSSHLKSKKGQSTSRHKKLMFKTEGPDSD
# Procedure, shortened: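 NCI-H358 cells pre-induced 24 h with 10 ng/ml doxycycline to express N-terminal eGFP-delta133p53alpha, then dosed 24 h at 37C without doxycycline; fixed, Hoechst-stained, GFP intensity by laser scanning cytometry, normalized to DMSO (0%) and 57.5 uM 5-azacytidine (100%).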
# [2] = target: Aldehyde dehydrogenase, mitochondrial (Homo sapiens) (UniProt P05091); assay: qHTS for Inhibitors of the Aldehyde Dehydrogenase Family (ALDH2) Primary screen (AID 2061308); also: nearly all actives have a fitted effect of over 55% in size
# [3] = target: Retinaldehyde dehydrogenase 3 (Homo sapiens) (UniProt P47895); assay: qHTS for Inhibitors of the Aldehyde Dehydrogenase Family (ALDH1A3) Validation screen (AID 2061312); also: nearly all actives have a fitted effect of over 45% in size; also: potency is read from the fitted curve at half-maximal effect
# [4] = target: Retinaldehyde dehydrogenase 3 (Homo sapiens) (UniProt P47895); assay: qHTS for Inhibitors of the Aldehyde Dehydrogenase Family (ALDH1A3) Primary screen (AID 2061315)
# [5] = BET inhibitor-based combinations targeting novel dependencies in MECOM-rearranged (r) AML: OCI-AML3 cell line (AID 2202232); settings: Potency: OCI-AML3 viability; also: nearly all actives have a fitted effect of over 35% in size; also: potency is read from the fitted curve at half-maximal effect
# Procedure, shortened: (§1)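 Each compound was tested at eleven concentrations on cells seeded at 500/well. After two days' incubation, ATP-based luminescence reported viability; responses relative to DMSO and blank wells yielded AUC and cell-line-centred Z-AUC.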
# [6] = BET inhibitor-based combinations targeting novel dependencies in MECOM-rearranged (r) AML: MV-4-11 cell line (AID 2202233); also: nearly all actives have a fitted effect of over 45% in size; also: potency is read from the fitted curve at half-maximal effect
# Procedure, shortened: (§2)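 First, 500 cells per well were seeded; next, drugs were pinned as 11-point doses; then plates sat 48 hr in the incubator; finally CellTiter-Glo was added and luminescence read, with AUC and Z-AUC computed.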
# [7] = BET inhibitor-based combinations targeting novel dependencies in MECOM-rearranged (r) AML: UCSD-AML1 cell line (AID 2202235); also: nearly all actives have a fitted effect of over 40% in size; also: potency is read from the fitted curve at half-maximal effect
# Procedure, shortened: as §2
# [8] = BET inhibitor-based combinations targeting novel dependencies in MECOM-rearranged (r) AML: AML-191 cell line (AID 2202236; also: nearly all actives have a fitted effect of over 35% in size; also: potency is read from the fitted curve at half-maximal effect)
# Procedure, shortened: as §1
# [9] = BET inhibitor-based combinations targeting novel dependencies in MECOM-rearranged (r) AML: AML-194 cell line (AID 2202237; also: nearly all actives have a fitted effect of over 40% in size; also: potency is read from the fitted curve at half-maximal effect)
# Procedure, shortened: as §1
# [10] = BET inhibitor-based combinations targeting novel dependencies in MECOM-rearranged (r) AML: SET-2 cell line (AID 2202231); settings: SET-2 AML cells viability, CellTiter-Glo luminescence, 48 h; viability: active compounds read low, series mostly up to about 46 µM; also: nearly all actives have a fitted effect of over 35% in size
# Procedure, shortened: as §1
# [11] = BET inhibitor-based combinations targeting novel dependencies in MECOM-rearranged (r) AML: HNT-34 cell line (AID 2202234); also: nearly all actives have a fitted effect of over 35% in size; also: potency is read from the fitted curve at half-maximal effect
# Procedure, shortened: as §2
Structure (SMILES),Potency [1],Potency [2],Potency [3],Potency [4],Potency [5],Potency [6],Potency [7],Potency [8],Potency [9],activation [1],viability [10],Potency [11]
Cc1nc(Nc2ncc(C(=O)Nc3c(C)cccc3Cl)s2)cc(N2CCN(CCO)CC2)n1,9.53 µM (active),inactive,inactive,inactive,13.2 µM (active),13.2 µM (active),7.42 µM (active),14.8 µM (active),11.8 µM (active),,,
O=C(Nc1cccc(C(F)(F)F)c1)Nc1cc(S(=O)(=O)NC2CC2)ccc1-c1ccsc1,,inactive,inactive,inactive,,26.3 µM (active),,,,29.6% and 2.39%,,
COc1cc(OC)c2c(=O)[nH]c(-c3cc(C)c(OCCO)c(C)c3)nc2c1,,inactive,inactive,inactive,14.8 µM (active),16.6 µM (active),,16.6 µM (active),20.9 µM (active),-0.477%,,
O=C1[C@H](CC[C@H](O)c2ccc(F)cc2)[C@@H](c2ccc(O)cc2)N1c1ccc(F)cc1,,inactive,inactive,inactive,,16.6 µM (active),,,,-8.47% and 7.16%,,
N#Cc1ccc(Oc2ccc3c(c2)COB3O)cc1,,inactive,2.82 µM (active),,,,,13.2 µM (active),,19.4% and -4.77%,109%,inactive
O=C(Nc1cccc(Br)c1)c1cccc(S(=O)(=O)N2CCCCCC2)c1,,inactive,inactive,inactive,,16.6 µM (active),inactive,,,41.1% and -27.9%,,
c1cc(OCCN2CCCCC2)cc(-c2n[nH]c3ccc(-c4ncn[nH]4)cc23)c1,,inactive,inactive,inactive,,,13.2 µM (active),,,5.89% and 12.9%,,14.8 µM (active)
COc1nc(C)cnc1NS(=O)(=O)c1cccnc1-c1ccc(-c2nnco2)cc1,,inactive,inactive,inactive,inactive,inactive,,inactive,inactive,13.1% and 3.34%,,inactive
COCCCOc1ccnc(CS(=O)c2nc3ccccc3[nH]2)c1C (stereo unspecified),,inactive,inactive,inactive,inactive,,inactive,inactive,inactive,-8.47% and 40% and -11.5%,,inactive
CC(C)N(CCCNC(=O)Nc1ccc(C(C)(C)C)cc1)C[C@H]1O[C@@H](n2cc(Br)c3c(N)ncnc32)[C@H](O)[C@@H]1O,,inactive,inactive,inactive,23.5 µM (active),20.9 µM (active),inactive,,23.5 µM (active),-6.7%,,26.3 µM (active)
CCCc1cc(C)[nH]c(=O)c1CNC(=O)c1cc(-c2ccnc(N3CCN(C)CC3)c2)cc2c1cnn2C(C)C,,inactive,inactive,inactive,,23.5 µM (active),,,,-12.3%,,
COc1ccc2c(Oc3ccc(NC(=O)c4c(C)n(CC(C)(C)O)n(-c5ccccc5)c4=O)nc3)ccnc2c1,,inactive,inactive,inactive,,0.372 µM (active),,,,16.6% and 11.9%,,3.32 µM (active)
O=C1Nc2ccc(Cl)cc2[C@@](C#CC2CC2)(C(F)(F)F)O1,,inactive,inactive,inactive,,23.5 µM (active) and 20.9 µM (active),inactive,,,17.5% and 0%,,
Fc1ccc2[nH]ccc2c1-c1nc(N2CCOCC2)c2sc(CN3CCN(CC4CC4)CC3)cc2n1,,inactive,inactive,inactive,11.8 µM (active),,16.6 µM (active),10.5 µM (active),8.33 µM (active),22%,,18.6 µM (active)
COC1CCN(C(=O)c2cc(Cc3n[nH]c(=O)c4ccccc34)ccc2F)CC1,,inactive,inactive,inactive,,16.6 µM (active),,18.6 µM (active),,4.47%,,
O=C(Nc1cccnn1)N1CCC(=Cc2cccc(Oc3ccc(C(F)(F)F)cn3)c2)CC1,,inactive,inactive,inactive,,,inactive,18.6 µM (active),18.6 µM (active),-1.43%,,
c1ccc(CNc2nc(N3CCOc4ccccc43)nc3c2CCCC3)cc1,,inactive,inactive,inactive,inactive,,inactive,,inactive,-5.48% and -6.21%,,
CCCCn1c(=O)n(Cc2ccccc2F)c(=O)c2[nH]c(Cc3ccc(NC(C)=O)cc3)nc21,,inactive,inactive,inactive,inactive,inactive,inactive,inactive,inactive,0.477%,,
CN(C(=O)c1ccc(F)cc1C(F)(F)F)C1CCN(c2nnc(-c3ccnn3C)c3ccccc23)CC1,,inactive,inactive,inactive,,16.6 µM (active),inactive,,,36.5% and 1.43%,,
CC[C@@H](C)Nc1cc(C(=O)NC2CC3CC[C@@H](C2)N3c2ccc(C(=O)C3CC3)cn2)c(C)cc1C(N)=O (stereo partly specified),,inactive,inactive,inactive,0.0661 µM (active),0.0417 µM (active),0.132 µM (active),0.118 µM (active),0.105 µM (active),20.5%,,0.105 µM (active)
FC(F)(F)c1ccc(CNc2ccc(Cc3c[nH]c4ncccc34)cn2)cc1,,inactive,inactive,inactive,20.9 µM (active),0.525 µM (active),,13.2 µM (active),16.6 µM (active),2.39%,,
COc1ccc2c(Oc3ccc(NC(=O)c4c(C)n(CC(C)(C)O)n(-c5ccccc5)c4=O)cc3F)ccnc2c1,,inactive,inactive,inactive,,0.209 µM (active),inactive,20.9 µM (active),,-9.3% and -1.91%,,4.68 µM (active)
CC(C)n1cnc2c(NCCc3ccc(O)cc3)nc(-c3csc4ccccc34)nc21,,inactive,inactive,inactive,20.9 µM (active),,,20.9 µM (active),20.9 µM (active),28% and 17.7%,,
CCNC(=O)c1noc(-c2cc(C(C)C)c(O)cc2O)c1-c1ccc(CN2CCOCC2)cc1,,inactive,inactive,inactive,,,0.0166 µM (active),,,-2.59% and -6.68%,,
C[C@@H](NC(=O)c1ncnc(N)c1Cl)c1ncc(C(=O)Nc2cc(C(F)(F)F)c(Cl)cn2)s1,,inactive,inactive,inactive,,,8.33 µM (active),,,19.6%,,2.35 µM (active)
Cc1nnc(C(C)C)n1C1CC2CCC(C1)N2CCC(NC(=O)C1CCC(F)(F)CC1)c1ccccc1 (stereo unspecified),,inactive,inactive,inactive,inactive,inactive,,,inactive,-3.82%,,inactive
CC(C)c1cc(-c2n[nH]c(=O)n2-c2ccc3c(ccn3C)c2)c(O)cc1O,,inactive,inactive,inactive,,0.0235 µM (active),0.0468 µM (active),,,-0.957% and -3.82%,,
